a7 integrin act – activators of alpha7 integrin expression for muscular dystrophy; alpha7betagal myoblasts, beta-gal FDG fluorescence, 48 h; Potency, µM (series often up to 38.3 µM), without a hit: at the top dose activation, usual class: activators; hit rate 0.064% among 350,000; AID 624291;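 note: potency is the fitted concentration of half-maximal effect; 100% = response of the positive control SU9516; nearly all actives have a fitted effect of over 60% in size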
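Alpha7betagal+/- myoblasts (passage 13) were plated 16-24 hr, then exposed to compounds (1:260 dilution of DMSO stock) for 48 hours at 37C. After MPER lysis, β-galactosidase reporter activity was read as FDG fluorescence (ex 480/em 540) after 30 minutes.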
RORgamma inh – blocks mouse ROR gamma transcriptional activity | hit rate 5.4% among 310,000 | P51450 | Potency, µM (series often up to 53.6 µM), without a hit: top-dose activity change, negative = inhibition, most hits filed as inhibitors | Drosophila S2 Gal4-RORgamma UAS-luciferase reporter, 20 h; note: potency is the fitted concentration of half-maximal effect; % is set by controls: 0 for no effect and ±100 for the full control effect; nearly all actives have a fitted effect of over 60% in size
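Luciferase reporter read in Schneider cells carrying Gal4-RORγ (mouse) and UAS-Photinus luciferase; cells given compound 1 h before 700 uM copper sulfate induction, then incubated 20 h at ambient temperature.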
VP16 counter – counter-screen for ROR gamma inhibitors: Gal4-VP16 reporter | AID 2546 | hit rate 3.5% among 310,000 | Potency, µM (top dose mostly 53.6 µM), for inactives: top-dose activity, negative = inhibition, most hits filed as inhibitors | Drosophila S2 Gal4-VP16 UAS-luciferase, luminescence, 20 h;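 note: Gal4-VP16 expression switched on by copper sulfate through the metallothionein promoter; potency is the fitted concentration of half-maximal effect; % is set by controls: 0 for no effect and ±100 for the full control effect; nearly all actives have a fitted effect of over 50% in size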
Giardia kill – kills Giardia lamblia; hit rate 0.15% among 340,000; Giardia lamblia trophozoite viability; activity change, % at 7.66 µM, hits read low; in the data active = activity change below about -80%; inconclusive = between about -30% and that limit;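 note: parasites exposed to compound for two days anaerobically before the ATP read; % is set by controls: 0 for no effect and ±100 for the full control effect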
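Luminescence from cellular ATP indicates surviving trophozoites (100 cells/well) following 48 hrs anaerobic compound treatment at 37 deg C; signal develops 15-30 min at room temperature.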
ERG-DNA inh – blocks human ERG Ets domain binding to DNA | AID 624246 | Potency, µM (titrated, usually from 76.9 µM), for inactives: at the top dose FP activity, negative = inhibition, most hits filed as inhibitors | hit rate 0.028% among 370,000 | P11308 | fluorescence polarization, His-ERG Ets domain / labelled DNA; active = well fitted inhibition curve with a large enough effect in the polarisation, with a control signal flat; inconclusive = small, poorly fitted or top-dose-only effect, or effect the other way, or a change in a side signal; inactive = no such curve, though single readings can be large or run the other way; the % refers to the polarisation;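 note: polarization taken with two DNA probes labelled with fluorescein and Texas red; potency is the fitted concentration of half-maximal effect; % of control where 0% means no effect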
Target sequence (P11308 whole entry, looked up, the tested form may be a part): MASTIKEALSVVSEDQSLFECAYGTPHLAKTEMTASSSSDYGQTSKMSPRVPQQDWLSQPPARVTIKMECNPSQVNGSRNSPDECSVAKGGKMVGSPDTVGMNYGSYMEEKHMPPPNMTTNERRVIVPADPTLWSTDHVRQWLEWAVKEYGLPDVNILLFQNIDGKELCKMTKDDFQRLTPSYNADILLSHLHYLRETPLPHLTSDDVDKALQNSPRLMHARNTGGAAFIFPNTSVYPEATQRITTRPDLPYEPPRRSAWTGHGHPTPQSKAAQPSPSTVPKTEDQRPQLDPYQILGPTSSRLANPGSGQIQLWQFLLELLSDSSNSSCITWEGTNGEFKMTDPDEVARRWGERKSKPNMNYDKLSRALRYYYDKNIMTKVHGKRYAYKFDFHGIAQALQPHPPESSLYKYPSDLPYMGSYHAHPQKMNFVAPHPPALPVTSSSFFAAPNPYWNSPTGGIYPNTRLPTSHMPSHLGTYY
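His-tagged ERG Ets domain (1 uM in the protein solution; 300mM KCl, 50mM Tris-HCl, 1mM EDTA, 1mM DTT, pH 7.5) received compound, then a probe mix of 5 nM fluorescein-DNA and 100nM Texas-615-DNA. Fluorescence polarization was read for both dyes.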
* hit, by the source's call; ? = inconclusive; / = not tested or not shown; [ ] = another dose, or the depositor's remark. The full list was thinned out, with hits kept by preference. Unless noted, calls come from the whole dose curve; as a rule, active = well fitted curve in the direction sought with a large enough effect; inconclusive = small, poorly fitted or top-dose-only effect, or another doubt; inactive = no such curve, though single readings can be large; an effect the other way counts as inactive or inconclusive.

SMILES	a7 integrin act	RORgamma inh	VP16 counter	Giardia kill	ERG-DNA inh
CSc1ccccc1NC(=O)CN(C)CC(=O)Nc1ccc(Cl)cc1F	?	11µM*	?	-4	-2%
COc1ccc(NS(=O)(=O)c2ccc(-n3cnnn3)cc2)cc1OC	-27%	-5%	10µM*	-7	16%
CN1C(=O)/C(=C/c2cn(CC(=O)N3CCCCC3)c3ccccc23)NC1=S	22%	11µM*	?	3	12%
CC(=O)C[C@H](O)CC(=O)[C@@H]1OC(=O)CCCCCc2ccccc21	8%	/	/	-23	30%
COc1ccccc1C(=O)NCCC(=O)NC(C)c1ccc(-n2ccnc2)cc1 (centres undefined)	23%	/	/	-5	2%
CC1CCCCN1C(=S)NC(=O)c1cccs1 (centres undefined)	?	0.71µM*	2.8µM*	-16	3%
O=C(COC(=O)c1ccc(F)c(S(=O)(=O)N2CCCCC2)c1)NCc1ccc(F)cc1	5%	9%	3%	12	-2%
Cn1c2c(c(=O)n(C)c1=O)C(C(F)(F)F)(C(F)(F)F)N=C(c1ccc(Cl)cc1)N2	-51%	6.3µM*	3.2µM*	11	0%
Cc1cccc(CNc2ncncc2-c2ccccc2C)c1	/	-9%	-4%	/	/
COc1ccc2nc(N3C(=O)/C(=C/c4ccccc4)NC3=S)sc2c1	14%	1.4µM*	1.4µM*	-2	32%
Cc1ccc(/C=N/NC(=O)c2cccs2)s1	?	11µM*	11µM*	-6	-12%
Cn1c(=O)c2c(nc(N/N=C/c3ccc(OC(=O)c4ccco4)cc3)n2Cc2ccc(F)cc2)n(C)c1=O	4%	-11%	18µM*	-13	-13%
Cc1ccc(C)c(/C=N/Nc2ccccn2)c1	5%	10µM*	0%	-7	-1%
CC(Nc1cccc2ccccc12)C(=O)N/N=C/c1ccc([N+](=O)[O-])cc1 (centres undefined)	-16%	13µM*	14µM*	-4	2%
CC1(C)NC(=O)N(CC(=O)OCC(=O)c2ccc(Br)s2)C1=O	0%	/	/	-24	10%
Cc1cc(C)c2[nH]c(O)c(N=NC(=O)c3cc4c(s3)CCCC4)c2c1	/	21%	6%	/	/
CCn1c(CCn2c3ccccc3c3ccccc32)n[nH]c1=S	0%	5.6µM*	6.3µM*	15	5%
Cn1cccc1Cc1nnc(SCC(=O)Nc2nccs2)n1CCc1ccccc1	-14%	18µM*	?	24	4%
O=C(Nc1ccc(N2CCOCC2)c(Cl)c1)c1ccc(Cl)cc1	12%	35%	-8%[10 µM]	2	-4%
CC(C)[C@@H](OCc1ccccc1)[C@H](C)/C=N\OC[C@@H](O)[C@@H]1O[C@@H]2OC(C)(C)O[C@@H]2[C@H]1O	/	-2%[10 µM]	-6%[10 µM]	/	/
CC1(c2ccc(Cl)cc2Cl)NC(=O)N(CC(=O)Nc2ccc3[nH]c(=O)[nH]c3c2)C1=O (centres undefined)	4%	/	/	7	-2%
CCOC(=O)c1sc(NC(=S)NC(=O)C23CC4CC(CC(C4)C2)C3)cc1C	-13%	6.3µM*	10µM*	-17	0%
CCc1nnc(N/N=C/c2cc(C)c(C)cc2C)n1N	-3%	16µM*	?	6	-11%
O=C(NCc1cccc(Cl)c1)C1CCCN(c2nn3cc(-c4ccc(F)cc4)nc3s2)C1 (centres undefined)	/	/	/	/	-5%
C=CCn1c(-c2ccco2)n[nH]c1=S	0%	10µM*	?	-12	-4%
SMILES	a7 integrin act	RORgamma inh	VP16 counter	Giardia kill	ERG-DNA inh
CCC(=O)N1CCN(c2ccc(NC(=S)NC(=O)c3cc4ccccc4o3)cc2)CC1	-13%	13µM*	4µM*	3	-1%
Cc1nc2cnc(Oc3ccccc3)nc2n(CCC#N)c1=O	/	5%	-3%	/	/
COc1ccc(C(=O)Nc2sc3c(c2C#N)CCN(C(C)=O)C3)cc1	2%	-18%	-11%	-3	8%
COC(=O)/C=C1/SC(=NC(=O)c2cccc([N+](=O)[O-])c2)NC1=O	-15%	-12%	-16%	8	5%
Cc1ccc(/C=c2/sc3nnc(-c4ccccc4Cl)n3c2=O)o1	-13%	4.5µM*	?	-9	5%
COC(=O)c1sc(NC(=O)c2ccc([N+](=O)[O-])o2)c(C#N)c1C	?	?	-7%	-93*	3%
COc1ccccc1Cc1nc2ccccc2nc1SCC(=O)N(C)c1ccc(F)cc1	/	/	/	/	-2%
Cc1ccc(NC(=S)NCCSc2ccc(Cl)cc2)c(C)c1	5%	0.79µM*	1µM*	3	-5%
Cc1c(N=C2NC(=O)/C(=C/c3ccc(O)cc3)S2)c(=O)n(-c2ccccc2)n1C	8%	5µM*	?	-12	8%
CC(=O)N(c1ccccc1C)C1CCCC1	19%	-26%	-7%	18	1%
O=C(COC(=O)c1cc(S(=O)(=O)N2CCOCC2)c(Cl)cc1Cl)c1ccc[nH]1	-18%	/	/	-2	10%
Cc1ccc(-c2cc(C(=O)N3CCCC3)no2)cc1	-20%	11µM*	7.1µM*	?	/
Cc1cccc(-n2cc(-c3ccccc3)c3c(NN4CCOCC4)ncnc32)c1	7%	6.3µM*	?	7	7%
Cc1nnsc1NC(=O)OCc1ccc(Cl)cc1Cl	-22%	?	-9%	5	-1%
c1ccc(Nc2nc(Nc3ccccc3)nc(-n3cccn3)n2)cc1	/	/	/	-8	/
S=C(NC1CCCCC1)NC1CCCCC1	/	2.8µM*	?	/	/
CCN=C1NN=C(c2ccc(C)cc2)CS1	-34%	11µM*	?	-11	/
CCN(C1CCCCC1)S(=O)(=O)c1ccc(S(=O)(=O)NCc2ccncc2)cc1	-43%	-1%	18µM*	-16	7%
N=c1ccn(Cc2ccccc2Cl)cc1	-29%	13%	-4%	11	-1%
COc1ccc(CNc2ncncc2-c2ccc(N(C)C)cc2)c(OC)c1	/	-1%	-1%	/	/
O=c1cc[nH]c(=S)[nH]1	/	7%	-4%	/	/
CCOC(=O)c1c(S(=O)(=O)NCc2ccco2)c(C)n(C)c1C	-4%	-8%	4%	11	-1%
COc1ccc(/C=N/NC(=S)NCc2ccccc2)cc1OC	9%	10µM*	?	35	/
COc1cccc(NC(=S)NC(=O)/C=C/c2ccco2)c1	-25%	11µM*	?	-4	7%
Cc1ccc2c(C)nc(Nc3nc(CSc4nc5ccccc5[nH]4)cc(=O)[nH]3)nc2c1	-61%	?	5.6µM*	6	/
CC1CCC(NC(=O)COC(=O)CNC(=O)c2ccc3ccccc3c2)CC1 (centres undefined)	19%	/	/	27	-4%
CCN(CC)S(=O)(=O)c1ccc(C(=O)Nc2ccc(Cc3ccncc3)cc2)cc1	-33%	5.6µM*	3.5µM*	-2	-13%
COc1ncnc2c1sc1nc(-c3ccccc3)c3c(c12)CCCC3	4%	2%	-8%	?	-4%
CCOc1cc(NC(=S)NC)c(OCC)cc1NC(=O)c1cccs1	16%	8.9µM*	?	13	-5%
